The list is not random: actives were taken first. Their share in the collection is about 3.7%.
TIM10 inh – inhibits growth of TIM10 yeast strain; S. cerevisiae TIM10 strain growth, BacTiter-Glo luminescence, 24 h; inhibition, % at 10 µM; hit rate 1.4% among 330,000; AID 463195;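 active = inhibition of 40% or more at the single tested concentration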;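 also: wild-type TIM10 isogenic control strain grown at permissive 25 °C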
PfHsp90 yeast 2 – growth inhibition of yeast expressing Plasmodium Hsp90; inhibition, % at 9.4 µM; S. cerevisiae expressing PfHsp90, BacTiter-Glo ATP, 48 h; yeast lacking PDR1 and PDR3 efflux regulators; hit rate 0.32% among 310,000;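 active = every replicate shows inhibition above about 80%, whatever the replicate mean, limit read from the data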
NLRP3 yeast inh – blocks the NALP3 inflammasome reconstituted in yeast; Yeast reconstituted NLRP3/ASC/caspase-1, beta-gal luminescence, 24 h; hit rate 0.39% among 330,000; AID 2825; inhibition, % at 10 µM;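 active = inhibition of 50% or more; inactive = inhibition below 50%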
tim10-1 inh – inhibits growth of tim10-1 mutant yeast; AID 463190; S. cerevisiae tim10-1 ts strain growth, BacTiter-Glo, 24 h; hit rate 2.2% among 330,000; inhibition, % at 20 µM;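 active = inhibition of at least 40%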;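 also: mutant grown at 25 °C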
tim23-1 inh – growth inhibitors of tim23-1 mutant yeast; S. cerevisiae tim23-1 growth, BacTiter-Glo luminescence, 24 h; inhibition, % at 20 µM; hit rate 1.3% among 330,000; AID 463212;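 active = growth inhibition of the mutant yeast at or above 50%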;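 also: temperature-sensitive mutant grown at 25 °C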
TIM10 conf – confirmation of TIM10 yeast growth inhibitors. shares compounds with TIM10 inh. S. cerevisiae tim10 strain growth, BacTiter-Glo luminescence, 24 h. inhibition, % at 10 µM. hit rate 63% among 4,600;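 active = inhibition of yeast growth at or above a set limit in either of two replicates at 10 µM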; also: this counterscreen used the strain with wild-type TIM10
Hits are given with their value.

CCOc1ccc(NS(=O)(=O)c2ccc(NS(=O)(=O)c3ccccc3)cc2)cc1 was read as TIM10 inh inactive, NLRP3 yeast inh inactive, tim10-1 inh inactive and tim23-1 inh inactive.
For O=C(c1c(Cl)nc2sccn12)N(C(=O)c1c(Cl)nc2sccn12)c1ccc(Cl)cn1 the results were TIM10 inh 42, PfHsp90 yeast 2 inactive, NLRP3 yeast inh inactive, tim10-1 inh inactive, tim23-1 inh inactive and TIM10 conf inactive.
Screening CCOc1ccc(C2=NNC(c3cccnc3)=Nc3ccc(OC)cc32)cc1 returned TIM10 inh 51, PfHsp90 yeast 2 inactive, NLRP3 yeast inh inactive, tim10-1 inh inactive, tim23-1 inh inactive and TIM10 conf inactive.
`COc1ccc(OC)c(/C=C(\C)C(=O)c2c(C)cc(C)[nH]c2=O)c1` gave TIM10 inh inactive, PfHsp90 yeast 2 inactive, NLRP3 yeast inh inactive, tim10-1 inh inactive and tim23-1 inh inactive.
CN(C)CCCn1c(SCC(=O)Nc2nc(-c3cccc(Br)c3)cs2)nc2ccccc2c1=O was read as TIM10 inh 43, PfHsp90 yeast 2 inactive, NLRP3 yeast inh inactive, tim10-1 inh inactive, tim23-1 inh inactive and TIM10 conf inactive.
CCn1cnc2c1c(=O)n(CC(=O)OC(C)C(N)=O)c(=O)n2Cc1ccccc1 (stereo not drawn) was read as TIM10 inh inactive, PfHsp90 yeast 2 inactive, NLRP3 yeast inh inactive, tim10-1 inh inactive and tim23-1 inh inactive.
Screening C/C(=N\NS(=O)(=O)c1ccc([N+](=O)[O-])cc1)c1cccs1 returned TIM10 inh inactive, PfHsp90 yeast 2 inactive, NLRP3 yeast inh inactive, tim10-1 inh inactive and tim23-1 inh inactive.
O=C(NCC(c1ccco1)N1CCc2ccccc2C1)c1ccc(Br)cc1 (stereo not drawn) was read as TIM10 inh inactive, PfHsp90 yeast 2 inactive, NLRP3 yeast inh inactive, tim10-1 inh inactive and tim23-1 inh inactive.
For CCN1C=C(C(=O)c2ccccc2)C(=O)CC1 the results were PfHsp90 yeast 2 inactive.
`CCCCCC(=O)Nc1ccc(-c2csc(N)n2)cc1` gave TIM10 inh 43, NLRP3 yeast inh inactive, tim10-1 inh inactive, tim23-1 inh inactive and TIM10 conf inactive.
For COc1ccc2cc3cc(C(=O)Nc4ccc5c(c4)OCO5)oc3nc2c1 the results were TIM10 inh inactive, PfHsp90 yeast 2 inactive, NLRP3 yeast inh inactive, tim10-1 inh inactive and tim23-1 inh inactive.
Screening FC(F)(F)c1ccc(NC(=S)NCc2ccccc2)cc1 returned TIM10 inh 45, PfHsp90 yeast 2 inactive, NLRP3 yeast inh inactive, tim10-1 inh inactive, tim23-1 inh inactive and TIM10 conf 47.
For Cc1n[nH]c(C)c1S(=O)(=O)N(C)Cc1ccco1 the results were TIM10 inh inactive, PfHsp90 yeast 2 inactive, NLRP3 yeast inh inactive, tim10-1 inh inactive and tim23-1 inh inactive.
`Cn1c(-c2ccccc2)cc2ccccc21` gave TIM10 inh inactive, PfHsp90 yeast 2 inactive, NLRP3 yeast inh inactive, tim10-1 inh inactive and tim23-1 inh inactive.
Screening O=C(Nc1ccc(OC(F)(F)F)cc1)Nc1cccc([N+](=O)[O-])c1 returned TIM10 inh 44.5, PfHsp90 yeast 2 inactive, NLRP3 yeast inh inactive, tim10-1 inh inactive, tim23-1 inh inactive and TIM10 conf 34.2.
`Cc1cc(C)c(NC(=S)NCCCSC2CCCCC2)c(C)c1` gave TIM10 inh 42, PfHsp90 yeast 2 inactive, NLRP3 yeast inh inactive, tim10-1 inh inactive, tim23-1 inh inactive and TIM10 conf inactive.
`Cc1cc(C)cc(OC(C)C(=O)Nc2ccccc2C(=O)NCc2cccnc2)c1` (stereo not drawn) gave TIM10 inh inactive, PfHsp90 yeast 2 inactive, NLRP3 yeast inh inactive, tim10-1 inh inactive and tim23-1 inh inactive.
O=[N+]([O-])c1ccc(N/N=C\c2cccn2-c2ccccc2)nc1 was read as TIM10 inh 43, PfHsp90 yeast 2 inactive, NLRP3 yeast inh inactive, tim10-1 inh inactive, tim23-1 inh inactive and TIM10 conf inactive.
`CC(C)(C)c1ccc(OCC(=O)N(Cc2cccs2)C2CCS(=O)(=O)C2)cc1` (stereo not drawn) gave TIM10 inh inactive, PfHsp90 yeast 2 inactive, NLRP3 yeast inh inactive, tim10-1 inh inactive and tim23-1 inh inactive.
Screening COc1ccc(/C=C(\C#N)C(=O)Nc2cccc3ncccc23)cc1OC returned TIM10 inh inactive, PfHsp90 yeast 2 inactive, NLRP3 yeast inh inactive, tim10-1 inh inactive and tim23-1 inh inactive.
